Screen size: about 310,000 compounds; about 3,300 (1.1%) were called active.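 How the source made its calls: active means B-score under library mean minus 3 SD, initial fluorescence not abnormally high, positive integrated signal ratio; inactive means the rest.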 Shown is part of a subset that was picked to be rich in actives.
Each molecule was assayed against Short transient receptor potential channel 6 (Mus musculus) (UniProt Q61143) (assay: mouse TRPC6 channel inhibitors, primary screen, cell-based, HEK293, membrane potential dye (AID 2553;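 on B-score: B-score derived from integrated fluorescence ratio over the kinetic read; more negative B-score means stronger inhibition of depolarization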)). Conditions: ACh-evoked depolarization, at 10 µM; active compounds read low.
Short transient receptor potential channel 6 (Mus musculus), sequence (Q61143 whole entry, looked up): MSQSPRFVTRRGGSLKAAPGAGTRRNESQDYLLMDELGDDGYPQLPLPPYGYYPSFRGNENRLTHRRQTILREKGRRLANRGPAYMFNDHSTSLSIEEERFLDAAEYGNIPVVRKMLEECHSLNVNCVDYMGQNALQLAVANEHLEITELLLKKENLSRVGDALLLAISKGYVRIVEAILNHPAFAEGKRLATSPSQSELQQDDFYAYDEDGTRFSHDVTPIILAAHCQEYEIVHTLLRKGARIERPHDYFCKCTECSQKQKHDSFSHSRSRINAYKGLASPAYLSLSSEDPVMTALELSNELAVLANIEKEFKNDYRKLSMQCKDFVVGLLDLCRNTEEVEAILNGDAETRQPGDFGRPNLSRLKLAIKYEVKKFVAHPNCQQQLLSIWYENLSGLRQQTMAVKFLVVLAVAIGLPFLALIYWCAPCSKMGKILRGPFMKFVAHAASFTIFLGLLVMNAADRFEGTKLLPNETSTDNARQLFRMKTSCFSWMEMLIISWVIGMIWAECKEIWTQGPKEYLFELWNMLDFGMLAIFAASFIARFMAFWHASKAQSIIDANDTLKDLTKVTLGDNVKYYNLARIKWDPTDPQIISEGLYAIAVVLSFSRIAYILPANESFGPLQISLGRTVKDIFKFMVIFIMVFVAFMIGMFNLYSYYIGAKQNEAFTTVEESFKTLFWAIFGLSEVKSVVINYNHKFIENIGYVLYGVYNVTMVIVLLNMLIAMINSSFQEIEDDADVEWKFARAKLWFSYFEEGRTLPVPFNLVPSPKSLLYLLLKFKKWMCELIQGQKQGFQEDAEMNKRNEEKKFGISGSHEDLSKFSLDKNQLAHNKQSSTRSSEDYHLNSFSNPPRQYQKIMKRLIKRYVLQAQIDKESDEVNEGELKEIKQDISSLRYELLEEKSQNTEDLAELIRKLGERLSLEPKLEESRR
`COc1ccc(NC(=O)C2CCN(S(=O)(=O)c3ccc4[nH]c(=O)oc4c3)CC2)c(OC)c1` was tested, and the B-score was “inactive”. For `S=c1[nH]c2ccccc2c2ccccc12`, the B-score was “inactive”. For `CCN(C(=O)COC(=O)c1ccc(COc2ccc3c(C)cc(=O)oc3c2)cc1)C1CCS(=O)(=O)C1` (stereo not given), the B-score was “inactive”. For `S=C(NCc1ccc(Cl)cc1)NC12CC3CC(CC(C3)C1)C2`, the B-score was -5.21 (active). `Cc1cccc(N2CCN(C(c3ccc(N(C)C)cc3)c3nnnn3C(C)(C)C)CC2)c1C` (stereo not given) was tested, and the B-score was “inactive”. In the case of `O=C(NCCN1CCOCC1)c1ccc2c(c1)N(Cc1ccc(Cl)cc1)CCS2`, the B-score is reported as “inactive”. In the case of `CCOC(=O)c1cc2c(n(-c3ccc(C)cc3)c1=O)CCCC2=O`, the B-score is reported as “inactive”. For `COC(=O)c1c(-c2cccs2)csc1NC(=O)CSc1ncnc2sc(C)c(C)c12`, the B-score was “inactive”. For `CN(CC(=O)Nc1ccccc1[N+](=O)[O-])Cc1ccc(Br)cc1`, the B-score was -5.44 (active). `CCOCCCNc1nc(-c2ccccc2)nc2ccccc12` was tested, and the B-score was “inactive”. `CC(=O)c1ccc(N2CCN(C(=O)C3CCN(S(=O)(=O)c4ccc5c(c4)CC(C)N5C(=O)C4CC4)CC3)CC2)cc1` (stereo not given) was tested, and the B-score was “inactive”. With `O=C(COc1ccccc1)Nc1ccc(F)cc1` the B-score was “inactive”. In the case of `Cc1nn(Cc2ccc(C(=O)N3N=C(C(F)F)CC3(O)C(F)F)cc2)c(C)c1[N+](=O)[O-]` (stereo not given), the B-score is reported as -5.19 (active). With `Cc1cc(=O)cc(C)n1-c1ccc(Cl)c(Cl)c1` the B-score was “inactive”. For `CSc1nnc(-c2ccc(C(F)(F)F)cn2)o1`, the B-score was “inactive”. With `O=C(c1cccc(-n2cccc2)c1)N1CCN(S(=O)(=O)c2ccc(F)cc2)CC1` the B-score was -5.32 (active). With `Cc1cccn2c(=O)c3cc(C#N)c(=O)n(CCCN4CCOCC4)c3nc12` the B-score was -15.8 (active). With `Cc1cc(Br)ccc1NC(=O)CN(C)C(=O)CN1C(=O)NC2(CCCC2)C1=O` the B-score was “inactive”. For `COc1ccc(Br)cc1/C=N/n1c(C)nnc1C`, the B-score was -5.36 (active). `Fc1c(F)c(C(F)(F)F)c(F)c(F)c1N1CCN(c2ccc3nnc(C(F)(F)F)n3n2)CC1` was tested, and the B-score was “inactive”. In the case of `O=S(=O)(c1ccc(F)cc1)N1CCN=C1SCc1cccc(F)c1`, the B-score is reported as “inactive”. In the case of `CCC(=O)c1ccc(N2CCN(C(=O)c3cc([N+](=O)[O-])ccc3F)CC2)c(F)c1`, the B-score is reported as “inactive”. For `O=C(CN1CCN(Cc2ccccc2)CC1)NC(c1ccccc1)c1ccccc1`, the B-score was “inactive”. With `C/C(=N\NC(=O)C1(C)CC1(Br)Br)c1ccc(C)cc1C` (stereo not given) the B-score was “inactive”. For `Cc1ccc(C(O)P(=O)(OC(C)C)c2ccc(N(C)C)cc2)cc1` (stereo not given), the B-score was “inactive”. With `NC(=O)c1cc2ccccc2o/c1=N/NC(=O)c1cccc(F)c1` the B-score was “inactive”. `Cn1c(=O)cc(OCCCC(=O)N2CCN(Cc3ccc4c(c3)OCO4)CC2)c2ccccc21` was tested, and the B-score was “inactive”. For `CCCCCOC(=O)c1ccc(N2C(=O)C3C4C=CC(C4)C3C2=O)cc1` (stereo not given), the B-score was “inactive”. For `O=C(c1ccc(CS(=O)(=O)c2ccccc2)o1)N1CCN(c2ccccc2)CC1`, the B-score was “inactive”. `O=S1(=O)CCOC[C@H](CC2CCCCC2)N1Cc1ccc(F)cc1` was tested, and the B-score was “inactive”. `CCOc1cccc(/C(O)=C2/C(=O)C(=O)N(CCOC)C2c2ccncc2)c1` (stereo not given) was tested, and the B-score was “inactive”. `N=c1c2c(-c3ccccc3)c(-c3ccccc3)n(Cc3ccccc3)c2ncn1CCCO` was tested, and the B-score was -7.35 (active). With `COc1ccc(CNC(=O)c2cc3c(=O)n4ccccc4nc3n(CC3CCCO3)c2=N)cc1` (stereo not given) the B-score was -7.34 (active). For `Cc1cc2oc(=O)cc(CN3CCN(Cc4ccccc4)CC3)c2cc1C`, the B-score was “inactive”. `O=[N+]([O-])c1ccccc1/C=C/CN1CCCC(CO)C1` (stereo not given) was tested, and the B-score was “inactive”. In the case of `COc1ccccc1N(CC(=O)N/N=C(\C)c1ccccc1O)S(=O)(=O)c1ccc(C)cc1`, the B-score is reported as “inactive”. For `COc1ccc(-c2cc(C3CCN(c4ncccc4[N+](=O)[O-])CC3)[nH]n2)cc1`, the B-score was “inactive”. With `COc1ccc(-c2ccc3nnc(SCC(=O)Nc4ccc(NC(C)=O)cc4)n3n2)cc1` the B-score was “inactive”. With `CCN1CCN(c2nc(Nc3cc(OC)ccc3OC)nc(Nc3cc(OC)ccc3OC)n2)CC1` the B-score was -5.02 (active). For `COc1cc(NC(=O)C2CC(c3ccccc3O)=NO2)c(OC)cc1Cl` (stereo not given), the B-score was “inactive”. For `NC(=O)C1=C[C@H](c2csc3ccccc23)C[C@H](OCc2ccc(CO)cc2)O1`, the B-score was “inactive”. For `O=C(Cn1cc(-c2nnnn2-c2ccc(Cl)cc2)c(=O)c2ccccc21)c1ccccc1`, the B-score was “inactive”. `Cc1cccc(NC(=S)NCCN(C2CCCCC2)C2CCCC2)c1` was tested, and the B-score was -5.75 (active). In the case of `CN(N)c1nc(N2CCCC2)nc(N2CCCC2)n1`, the B-score is reported as “inactive”. With `COc1ccccc1C(CNC(=O)c1cccc(NS(=O)(=O)c2ccc(Br)cc2)c1)N(C)C` (stereo not given) the B-score was -5.61 (active). `Cc1c(CCOC(=O)c2cc([N+](=O)[O-])ccc2Cl)sc[n+]1CCCCS(=O)(=O)[O-]` was tested, and the B-score was “inactive”. `Cc1c(C(=O)N(C)CCc2cnn(C)c2)oc2c(F)cccc12` was tested, and the B-score was “inactive”. In the case of `CCc1ccc(N2CC(C(=O)Nc3ccc(S(=O)(=O)Nc4nccs4)cc3)CC2=O)cc1` (stereo not given), the B-score is reported as “inactive”. For `COc1ccccc1CN1CCN(C(c2ccccc2)c2ccccc2)CC1`, the B-score was “inactive”. With `O=S(=O)(c1ccc(Br)c2ccccc12)N1CCOCC1` the B-score was “inactive”. `COC(=O)c1sccc1-n1cccc1C(=O)C(=O)N1CCCCC1` was tested, and the B-score was “inactive”. For `CC(C)c1ccc(OCC(O)Cn2cnc3ccccc32)cc1` (stereo not given), the B-score was -9.55 (active). `O=C(N/N=C\c1cccnc1)c1cc(-c2ccccc2)nc2c(Cl)cccc12` was tested, and the B-score was “inactive”. For `O=C(O)C(c1ccccc1)C1(O)CCCCC1` (stereo not given), the B-score was “inactive”. In the case of `CN(C)C(CNC(=O)c1cccc(S(=O)(=O)Nc2ccc(Br)cc2)c1)c1ccco1` (stereo not given), the B-score is reported as “inactive”. For `CCOc1ccc(C(=O)N(Cc2ccc(N(C)C)cc2)C2CCS(=O)(=O)C2)cc1` (stereo not given), the B-score was “inactive”. With `Cc1cc(NC(=O)CN2CCCCC2C)nc2c1c(=O)oc1ccccc12` (stereo not given) the B-score was “inactive”. With `CCOC(=O)N1CCN(C(=O)COc2ccc(Br)cc2)CC1` the B-score was “inactive”. For `CCCn1nc(NC(=O)C(C)C)c2cc3cc(OC)ccc3nc21`, the B-score was “inactive”. For `O=C(Nc1ccc(OCC(=O)N2CCOCC2)cc1)c1cc(F)c(F)cc1Cl`, the B-score was “inactive”. With `COc1ccc(-c2cc(C(=O)N(C)Cc3ccccc3)c3ccccc3n2)cc1` the B-score was “inactive”. `FC(F)(F)c1nc(-c2ccccc2)ncc1-c1nnnn1-c1ccccc1` was tested, and the B-score was “inactive”. With `N#C/C(=C1/CCCN1)c1ccccn1` the B-score was “inactive”. In the case of `CC(C)(C)n1nnnc1C(c1ccc2ncccc2c1)N1CCSCC1` (stereo not given), the B-score is reported as -11.5 (active). `Cc1ccc2[nH]cc(CCNC(=O)C3CCCCC3)c2c1` was tested, and the B-score was “inactive”.
